An excerpt weighted towards active compounds, which were near 8.7% of everything screened.
BAZ2B block: qHTS Assay for Inhibitors of BAZ2B | Potency, µM (doses to about 114 µM), inactives show at the top dose activity change, negative = inhibition, usual class: inhibitors | 360,000 compounds, 4.4% hits | Bromodomain adjacent to zinc finger domain protein 2B (Homo sapiens), Q9UIF8 | AID 504333, 2011 | AlphaScreen BAZ2B-H3K14Ac peptide displacement; also: % is scaled to controls: 0 for no effect and ±100 for the full control effect; nearly all actives have a fitted effect of over 60% in size
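BAZ2B 50 nM plus b-H3(5-23)K14Ac 50 nM, PBS pH 7.4/0.01% Tween-20, 30 min RT; compound added (max 110 uM), 30 min RT; streptavidin donor/Ni-chelate acceptor beads 10 ug/mL final, 20 min dark; AlphaScreen read.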
Sfp inh: qHTS Assay for Inhibitors of Bacillus subtilis Sfp phosphopantetheinyl transferase (PPTase) | Potency, µM, inactives show largest response in the series, negative = inhibition, hits mostly inhibitors | 4'-phosphopantetheinyl transferase ffp (Bacillus subtilis), Q9F4F7 | AID 1490, 2009 | 310,000 compounds, 3.5% hits | Biochemical Sfp PPTase activity, qHTS;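 also: the enzyme is Sfp with the accession as filed and its product quenches rhodamine fluorescence; 0% = enzyme reaction without inhibitor and -100% = no enzyme wells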
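Reaction rates are the 30-min fluorescence difference (ex 525, em 598 nm) in wells containing 15 nM Sfp, 5 uM rhodamine-CoA and 12.5 uM BHQ-2-YbbR at pH 7.6 with 10 mM MgCl2.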
HP1b binding inh: HTS for Inhibitors of HP1-beta Chromodomain Interactions with Methylated Histone Tails; Chromobox protein homolog 1 (Homo sapiens), P83916; AlphaScreen HP1-beta / biotin-H3K9me3 peptide binding; Potency, µM (top dose mostly 114 µM), without a hit: at the highest dose activity change, negative = inhibition, usual class: inhibitors; 390,000 compounds, 0.56% hits; AID 540317, 2011; also: nearly all actives have a fitted effect of over 70% in size
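AlphaScreen: HP1-beta (50 nM) preformed 30 min with biotin-H3(1-18)K9me3 peptide (50 nM) in PBS pH 7.4, 0.01% Tween-20. Compound added for 30 min at RT, then streptavidin donor/nickel chelate acceptor beads (10 ug/mL) for 30 min.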
ALOX12 inh: Primary qHTS assay for inhibitors of human arachidonate 12S-lipoxygenase (ALOX12): Round 2; purified 12hLO, xylenol orange hydroperoxide absorbance; 580,000 compounds, 1.1% hits; Potency, µM (series often up to 108 µM), for inactives: at the top dose activity change, negative = inhibition, hits mostly inhibitors; Polyunsaturated fatty acid lipoxygenase ALOX12 (Homo sapiens), P18054; also: % is scaled to controls: 0 for no effect and ±100 for the full control effect
Target sequence (P18054 whole entry, looked up): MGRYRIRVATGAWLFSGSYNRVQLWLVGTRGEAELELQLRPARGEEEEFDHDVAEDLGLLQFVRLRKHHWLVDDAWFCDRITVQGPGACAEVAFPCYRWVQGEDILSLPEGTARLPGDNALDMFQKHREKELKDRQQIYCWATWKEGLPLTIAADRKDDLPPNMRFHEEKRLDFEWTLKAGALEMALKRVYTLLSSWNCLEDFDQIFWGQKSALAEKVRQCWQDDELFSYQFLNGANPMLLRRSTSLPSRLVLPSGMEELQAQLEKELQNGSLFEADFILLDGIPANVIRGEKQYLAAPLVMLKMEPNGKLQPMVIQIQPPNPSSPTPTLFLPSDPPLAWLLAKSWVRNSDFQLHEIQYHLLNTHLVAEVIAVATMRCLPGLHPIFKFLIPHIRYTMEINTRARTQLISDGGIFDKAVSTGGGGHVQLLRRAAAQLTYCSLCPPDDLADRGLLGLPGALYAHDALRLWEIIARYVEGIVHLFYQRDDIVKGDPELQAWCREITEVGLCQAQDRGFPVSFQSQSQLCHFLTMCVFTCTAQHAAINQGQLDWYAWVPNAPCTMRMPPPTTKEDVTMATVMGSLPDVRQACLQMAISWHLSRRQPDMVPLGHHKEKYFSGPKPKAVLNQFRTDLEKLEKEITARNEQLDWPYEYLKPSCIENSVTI
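Purified human 12hLO at 150 nM in 25 mM Hepes, 0.01% Triton X-100, pH 7.0, preincubated 15 min at room temperature with compound. Reaction started with 40 uM arachidonic acid, 30 min at room temperature. Hydroperoxide measured by Fe-xylenol orange, 573/405 nm absorbance ratio.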
JMJD2A Tudor: qHTS Assay for Inhibitors of JMJD2A-Tudor Domain; AID 504339, 2011; 390,000 compounds, 4.4% hits; AlphaScreen JMJD2A-Tudor / H3K4me3 peptide binding; Potency, µM (highest dose often 114 µM), inactives show at the top dose activity change, negative = inhibition, usual class: inhibitors; also: % is scaled to controls: 0 for no effect and ±100 for the full control effect; nearly all actives have a fitted effect of over 50% in size
G9a inh: qHTS Assay for Inhibitors of Histone Lysine Methyltransferase G9a | G9a H3K9 monomethylation, AlphaScreen, 2 h | Potency, µM (series often up to 102 µM), inactives show at the highest dose activity, negative = inhibition, usual class: inhibitors | 350,000 compounds, 8.8% hits; also: % is scaled to controls: 0 for no effect and ±100 for the full control effect; nearly all actives have a fitted effect of over 75% in size
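Quantitative HTS format: methyltransferase activity on a biotin-tagged H3K9 peptide is measured by AlphaScreen, using a rabbit anti-monomethyl-H3K9 antibody with streptavidin donor and anti-IgG acceptor beads. Final levels are 20 nM enzyme, 500 nM peptide, 20 uM SAM; 2 h RT.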
* marks the source's active call; other numbers are inactive results; ? = inconclusive; . = not tested or not shown; ! = not confirmed by another sample; [ ] = dose if it differs, or a comment. Calls follow the shape of the dose curve; as a rule, active = well fitted curve in the direction sought with a large enough effect; inconclusive = small, poorly fitted or top-dose-only effect, or another doubt; inactive = no such curve, though single readings can be large; an effect the other way counts as inactive or inconclusive. Potency is read from the fitted curve at half-maximal effect.

SMILES	BAZ2B block	Sfp inh	HP1b binding inh	ALOX12 inh	JMJD2A Tudor	G9a inh
Cc1ccccc1NC(=O)CN1CCN(C)CC1	28µM*	?	28µM*	?	3.2µM*	10µM*
CCCCNCCOCCOc1ccc(C)cc1Br	?	-7%	-35%	-21%	3.5µM*	10µM*
Cc1nc2ccc(C(=O)N3C[C@@H]4CCN(C)C[C@]4(C(=O)O)C3)cc2s1	.	.	.	3%	.	.
CCOc1ccc(N2C(=O)CN(S(=O)(=O)c3ccccc3)CC2(C)C(=O)NCCC(C)C)cc1 (stereo unspecified)	.	.	.	5%	.	.
CN(Cc1ccccc1OC(F)(F)F)Cc1cccn1C	.	.	.	2%[176 µM]	.	.
CCCc1ccc(S(=O)(=O)N2CCN(C(=O)C(CC(C)C)NC(N)=O)CC2)cc1 (stereo unspecified)	.	.	.	-8%	.	.
Cc1n[nH]c(=S)n1/N=C/c1ccc(OCc2ccc(Cl)cc2Cl)cc1	4%	?	50%	-12%	-6%	11µM*
Cc1cc(C)n(-c2nc(C)c(C)c(=O)n2CC(=O)Nc2ccc(Cl)c(Cl)c2)n1	-8%	.	29%	-13%	-16%	4.5µM*
Cc1[nH]n(-c2ccccc2)c(=O)c1C(=O)c1ccc([N+](=O)[O-])cc1	-15%	10%	46%	?	-1%	50µM*
O=C1CC(c2ccccc2)Sc2ccccc2N1 (stereo unspecified)	-2%	-8%	38%	?	-4%	45µM*
CCCCn1cnc2c(=S)nc(N)[nH]c21	?	14µM*	-13%	?	11µM*	6.3µM*
N#CC1=C(N)SC(N)=C(C#N)C1c1ccoc1	25µM*	-79%	.	.	.	2µM*
CNC(=O)Nc1ccc(C)n(CC(=O)NCc2ccccc2C)c1=O	.	.	.	40%	.	.
CCOc1ccc2nc(N(CCCN(C)C)C(=O)c3ccc4c(c3)CCCC4)sc2c1	?	-24%	-4%	?	?	45µM*
Cc1ccc2cc3cc(C(=O)NCCCN4CCCCCC4)oc3nc2c1	-6%	-8%	11%	?	-13%	45µM*
CC1(C)C2CCC1(C)C(NCC(O)COc1ccc(C#N)cc1)C2 (stereo unspecified)	25µM*	?	-23%	0%	13µM*	?
CC(C(=O)Nc1ccc(F)cc1)N(C)Cc1ccc2c(c1)OCCO2 (stereo unspecified)	.	.	.	8%	.	.
CNC(=S)N/N=C/c1ccccc1Cl	-9%	-23%	15%	-29%	-17%	8%
CCc1ccc(OCc2nnc(SCC(=O)C(C)(C)C)n2CC(C)C)cc1	.	.	.	-2%	.	.
O=C(CCN1C(=O)/C(=C/c2cccs2)SC1=S)Nc1ccc(C(=O)O)cc1	56µM*	3%	-1%	-20%	?	?
O=C(O)CN1CCCC1=Nc1ccccc1	89µM*	12%	38%	?	-15%	?
COC(=O)NNC(=O)c1ccccc1OC	-2%	-16%	70%	7%	-1%[11.4 µM]	12%[59 µM]
CCOc1cc(/C=C2\C(=N)N3N=C(C)SC3=NC2=O)ccc1OCCOc1cccc(OC)c1	-27%	-2%	40%	11%	3%	11%
CCc1ccc(OCCSc2nc(-c3cccc(C)c3)nc3cc(=O)[nH]n23)cc1	2%	.	23%	-1%	-9%	35%[59 µM]
COc1ccc(C(=O)N2CCC3(CC2)CC(CO)N(C(=O)c2ccccc2)C3)cc1 (stereo unspecified)	.	.	.	11%	.	.
SMILES	BAZ2B block	Sfp inh	HP1b binding inh	ALOX12 inh	JMJD2A Tudor	G9a inh
CC(=O)C1=NN(c2ccccc2)C(c2ccc3c(c2)OCO3)N1c1ccccc1 (stereo unspecified)	33%	-5%	111%	?	42%	108%
CN(Cc1ccc(-n2cccn2)cc1)C(=O)c1cnn2c1NC(c1ccco1)CC2C(F)(F)F (stereo unspecified)	-4%	20µM*	11%	246%	-23%	?
COc1cc(N=c2ssnc2Cl)c(OC)cc1Cl	28µM*	10µM*	11µM*	2.5µM*!	25µM*	1.1µM*
CCn1c(SCC(=O)N/N=C/c2cccs2)nc2ccccc21	6%	-6%	30%	-1%	-22%	-5%[59 µM]
CC1CN(C2CCN(C(=O)c3ccccc3)CC2)CC(C)O1 (stereo unspecified)	56µM*	-8%	?	?	1.3µM*	2.5µM*
Cc1oc(/N=C/c2ccccc2O)c(C#N)c1C	12%	-27%	30%	25%	-13%	-124%
Cc1cc(C)c(S(=O)(=O)/N=C2\C=C(NS(=O)(=O)c3ccccc3)C(=O)c3ccccc32)c(C)c1	5.6µM*	-15%	?	-54%	13µM*	6.3µM*
CCN(CC)C(=O)CC(c1ccc(N(C)C)cc1)c1c(OC)cc(OC)c2c(-c3ccccc3)cc(=O)oc12 (stereo unspecified)	20µM*	-3%	?	-18%	32µM*	-46%[12.7 µM]
NC(=S)N=Nc1c(O)n(Cc2ccccc2)c2ccccc12	?	10%	18%	15%	-21%	20%[59 µM]
COc1ccc(C(=O)Nc2ccc3nc(C)[nH]c3c2)c(OC)c1	.	.	.	-7%	.	.
Cc1ccc(CCNC(=O)C2CCCN(Cc3nc(-c4cccc(Cl)c4)oc3C)C2)cc1 (stereo unspecified)	-20%	.	-10%	?	-30%	-33%[59 µM]
CC1(C)CC(=O)c2c(oc3cc(O)c(O)cc23)C1	-37%	56µM*	-32%	?	14µM*	3.5µM*
CN(C)c1ccc(Nc2nc(N)c([N+](=O)[O-])c(N3CCOCC3)n2)cc1	35µM*	?	?	-24%	?	7.1µM*
Brc1ccc(-c2csc(NC3=NCCCCC3)n2)cc1	0%	1%	26%[57 µM]	12%	-5%	16%[59 µM]
Cc1ccccc1OCC(=O)N/N=C/c1cccn1C	45µM*	14%	-18%	15%	8%[11.4 µM]	?
CCCC12CN3CC(CCC)(CN(C1)C3c1ccco1)C2=O (stereo unspecified)	-17%	8%	-4%	?	-15%	.
CCCc1ccc(CN2CCC(c3nnc(Cn4ccnc4)n3C3CC3)CC2)o1	.	.	.	18%	.	.
CCCn1cc(C(=O)N[C@@H]2COCC[C@H]2Oc2ccc(C#N)cc2)c(C)n1	.	.	.	28%	.	.
